Test in all cases: log2 ratio of Biotin-Ahx-Ub-VS probe labelling (fragment/DMSO); higher = less target engagement (more negative = stronger competition), active = hit call of the paper (q ≤ 0.05, log2 ratio ≤ -1)
Common to all, as to details: compound concentration: 200 uM; treatment time: 3 h

In one experiment the target is T1, USP19 (UniProt O94966).
T1 sequence (whole entry): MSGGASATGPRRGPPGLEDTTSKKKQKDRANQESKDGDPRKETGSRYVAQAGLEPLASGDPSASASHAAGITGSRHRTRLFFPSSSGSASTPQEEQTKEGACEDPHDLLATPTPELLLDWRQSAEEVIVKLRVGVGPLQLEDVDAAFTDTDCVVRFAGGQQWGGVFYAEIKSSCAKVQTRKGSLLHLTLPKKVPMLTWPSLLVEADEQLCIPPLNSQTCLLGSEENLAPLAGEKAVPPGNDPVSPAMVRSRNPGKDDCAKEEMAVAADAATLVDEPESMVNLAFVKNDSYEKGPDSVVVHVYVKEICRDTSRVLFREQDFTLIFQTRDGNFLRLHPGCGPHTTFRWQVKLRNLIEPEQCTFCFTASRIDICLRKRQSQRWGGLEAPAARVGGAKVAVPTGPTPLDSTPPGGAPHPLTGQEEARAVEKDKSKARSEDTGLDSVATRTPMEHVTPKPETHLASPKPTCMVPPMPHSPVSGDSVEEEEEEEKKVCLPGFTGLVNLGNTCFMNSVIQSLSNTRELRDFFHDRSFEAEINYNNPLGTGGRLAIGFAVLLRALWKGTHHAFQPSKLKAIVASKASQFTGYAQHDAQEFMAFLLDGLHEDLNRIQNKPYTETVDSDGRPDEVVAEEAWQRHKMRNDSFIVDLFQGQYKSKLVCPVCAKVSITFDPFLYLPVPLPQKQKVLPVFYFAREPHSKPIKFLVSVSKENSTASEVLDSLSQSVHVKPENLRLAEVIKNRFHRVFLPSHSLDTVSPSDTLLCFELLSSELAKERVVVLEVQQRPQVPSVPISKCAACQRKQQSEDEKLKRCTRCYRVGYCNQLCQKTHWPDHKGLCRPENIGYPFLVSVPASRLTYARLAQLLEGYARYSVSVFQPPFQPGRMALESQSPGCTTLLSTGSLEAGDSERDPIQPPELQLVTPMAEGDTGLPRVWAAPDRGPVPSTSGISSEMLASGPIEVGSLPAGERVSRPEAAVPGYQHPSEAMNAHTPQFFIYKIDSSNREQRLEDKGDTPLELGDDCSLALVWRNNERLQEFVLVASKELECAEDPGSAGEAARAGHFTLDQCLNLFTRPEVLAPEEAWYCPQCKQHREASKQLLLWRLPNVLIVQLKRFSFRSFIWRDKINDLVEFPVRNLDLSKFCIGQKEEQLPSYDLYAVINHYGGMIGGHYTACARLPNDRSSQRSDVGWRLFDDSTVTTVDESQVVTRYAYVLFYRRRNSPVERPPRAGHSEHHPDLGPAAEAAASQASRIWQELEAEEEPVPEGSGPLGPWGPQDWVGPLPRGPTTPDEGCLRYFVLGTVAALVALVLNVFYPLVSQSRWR
Summed up: (§1)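 HEK293T lysate, 495 µg per sample in Tris/CHAPS/IGEPAL buffer with protease inhibitors, was treated in triplicate with fragment at 200 µM or vehicle for 3 h and then with Biotin-Ahx-Ub-VS at 0.5 µM final for 1 h. Labelled DUBs were NeutrAvidin-enriched, digested with LysC and trypsin, and run by diaPASEF LC-MS/MS. Spectronaut label-free quantities were global-median-normalised, and values are average log2 fragment/vehicle ratios by unpaired t-test on proteins with ≥2 unique peptides.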

A further experiment concerns the target T2, USP22 (UniProt Q9UPT9).
T2 sequence (whole entry): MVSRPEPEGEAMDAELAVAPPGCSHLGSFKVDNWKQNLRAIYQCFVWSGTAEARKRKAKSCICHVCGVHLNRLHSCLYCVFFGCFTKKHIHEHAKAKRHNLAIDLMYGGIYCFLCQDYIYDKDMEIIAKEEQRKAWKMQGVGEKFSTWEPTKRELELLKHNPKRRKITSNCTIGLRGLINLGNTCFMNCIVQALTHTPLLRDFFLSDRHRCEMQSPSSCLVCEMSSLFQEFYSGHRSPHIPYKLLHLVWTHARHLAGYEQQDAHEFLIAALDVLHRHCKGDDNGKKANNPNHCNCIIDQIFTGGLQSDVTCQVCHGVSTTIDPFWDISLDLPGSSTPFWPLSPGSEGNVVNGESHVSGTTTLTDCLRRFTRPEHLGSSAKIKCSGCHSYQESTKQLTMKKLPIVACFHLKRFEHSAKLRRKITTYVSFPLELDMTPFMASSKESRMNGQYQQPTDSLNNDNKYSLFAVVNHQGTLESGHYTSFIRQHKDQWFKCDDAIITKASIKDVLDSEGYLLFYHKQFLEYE
The gist of the method: as §1

The target in the next experiment is USP24 (UniProt Q9UPU5). Summed up: as §1
Chain of USP24 (Q9UPU5 whole entry): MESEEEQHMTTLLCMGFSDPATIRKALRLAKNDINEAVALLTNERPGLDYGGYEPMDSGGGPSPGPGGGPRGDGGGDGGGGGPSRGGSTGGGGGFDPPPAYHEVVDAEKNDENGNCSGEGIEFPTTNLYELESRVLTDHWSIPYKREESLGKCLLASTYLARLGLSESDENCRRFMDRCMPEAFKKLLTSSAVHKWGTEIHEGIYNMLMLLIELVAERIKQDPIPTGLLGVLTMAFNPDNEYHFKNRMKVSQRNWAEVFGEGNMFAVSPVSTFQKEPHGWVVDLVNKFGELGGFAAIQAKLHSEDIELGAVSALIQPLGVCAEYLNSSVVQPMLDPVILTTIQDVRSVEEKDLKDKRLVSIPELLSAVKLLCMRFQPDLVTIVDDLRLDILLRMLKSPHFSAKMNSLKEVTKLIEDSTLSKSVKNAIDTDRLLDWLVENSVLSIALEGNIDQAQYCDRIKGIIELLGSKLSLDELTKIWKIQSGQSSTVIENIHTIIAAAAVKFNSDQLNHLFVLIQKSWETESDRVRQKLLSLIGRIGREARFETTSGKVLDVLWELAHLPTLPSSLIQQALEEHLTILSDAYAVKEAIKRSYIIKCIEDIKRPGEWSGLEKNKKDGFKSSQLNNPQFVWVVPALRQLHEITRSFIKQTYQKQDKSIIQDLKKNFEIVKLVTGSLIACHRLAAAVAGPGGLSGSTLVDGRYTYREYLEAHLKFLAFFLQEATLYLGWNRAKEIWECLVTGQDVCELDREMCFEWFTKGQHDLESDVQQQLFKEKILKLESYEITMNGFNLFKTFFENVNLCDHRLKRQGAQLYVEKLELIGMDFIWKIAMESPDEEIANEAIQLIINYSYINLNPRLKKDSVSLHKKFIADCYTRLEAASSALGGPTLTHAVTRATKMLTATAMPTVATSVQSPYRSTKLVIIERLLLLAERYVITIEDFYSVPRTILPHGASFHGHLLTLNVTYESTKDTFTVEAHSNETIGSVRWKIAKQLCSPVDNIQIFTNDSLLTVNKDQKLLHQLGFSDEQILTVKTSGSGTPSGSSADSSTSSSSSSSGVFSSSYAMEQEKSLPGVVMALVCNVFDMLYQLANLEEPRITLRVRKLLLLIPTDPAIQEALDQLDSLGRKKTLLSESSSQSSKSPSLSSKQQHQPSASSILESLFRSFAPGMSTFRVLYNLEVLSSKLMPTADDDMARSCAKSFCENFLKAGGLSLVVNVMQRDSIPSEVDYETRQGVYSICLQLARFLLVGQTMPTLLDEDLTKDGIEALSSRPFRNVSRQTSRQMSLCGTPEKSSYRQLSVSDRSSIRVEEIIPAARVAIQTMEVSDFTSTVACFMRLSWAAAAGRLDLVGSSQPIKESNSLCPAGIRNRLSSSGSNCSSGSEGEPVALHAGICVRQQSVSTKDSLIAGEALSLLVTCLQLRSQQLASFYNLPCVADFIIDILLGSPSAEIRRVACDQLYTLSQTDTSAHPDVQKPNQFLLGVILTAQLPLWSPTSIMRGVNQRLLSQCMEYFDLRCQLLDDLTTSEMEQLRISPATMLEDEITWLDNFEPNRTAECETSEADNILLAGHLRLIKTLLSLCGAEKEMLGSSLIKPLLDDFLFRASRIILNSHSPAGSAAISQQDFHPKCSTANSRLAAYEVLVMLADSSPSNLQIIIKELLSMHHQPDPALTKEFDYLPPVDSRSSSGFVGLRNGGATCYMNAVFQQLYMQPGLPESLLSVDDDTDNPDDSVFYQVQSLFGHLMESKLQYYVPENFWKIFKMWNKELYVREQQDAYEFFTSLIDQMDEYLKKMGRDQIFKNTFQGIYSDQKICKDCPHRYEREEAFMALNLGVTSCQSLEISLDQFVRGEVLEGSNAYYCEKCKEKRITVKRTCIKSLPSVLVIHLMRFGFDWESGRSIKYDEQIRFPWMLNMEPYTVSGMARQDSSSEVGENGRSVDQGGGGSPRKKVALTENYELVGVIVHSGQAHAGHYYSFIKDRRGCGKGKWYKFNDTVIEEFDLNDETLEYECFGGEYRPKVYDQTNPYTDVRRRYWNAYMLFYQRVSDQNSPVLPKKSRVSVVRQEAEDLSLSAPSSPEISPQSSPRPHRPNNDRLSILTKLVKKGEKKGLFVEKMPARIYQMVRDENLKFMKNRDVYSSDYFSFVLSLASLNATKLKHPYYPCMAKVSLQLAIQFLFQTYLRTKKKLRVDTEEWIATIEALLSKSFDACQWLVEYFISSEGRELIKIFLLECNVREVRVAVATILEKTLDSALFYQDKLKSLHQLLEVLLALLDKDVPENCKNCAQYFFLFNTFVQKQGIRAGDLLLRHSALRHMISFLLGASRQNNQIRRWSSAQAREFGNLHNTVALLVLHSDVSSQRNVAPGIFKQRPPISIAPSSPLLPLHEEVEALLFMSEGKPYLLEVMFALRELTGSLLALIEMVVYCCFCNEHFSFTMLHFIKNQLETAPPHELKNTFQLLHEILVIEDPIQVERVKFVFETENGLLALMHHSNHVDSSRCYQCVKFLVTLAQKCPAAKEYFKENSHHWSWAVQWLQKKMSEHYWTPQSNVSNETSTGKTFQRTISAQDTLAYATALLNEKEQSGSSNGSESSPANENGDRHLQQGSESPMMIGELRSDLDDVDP
In another experiment the target is T3, USP25 (UniProt Q9UHP3).
T3 sequence (whole entry): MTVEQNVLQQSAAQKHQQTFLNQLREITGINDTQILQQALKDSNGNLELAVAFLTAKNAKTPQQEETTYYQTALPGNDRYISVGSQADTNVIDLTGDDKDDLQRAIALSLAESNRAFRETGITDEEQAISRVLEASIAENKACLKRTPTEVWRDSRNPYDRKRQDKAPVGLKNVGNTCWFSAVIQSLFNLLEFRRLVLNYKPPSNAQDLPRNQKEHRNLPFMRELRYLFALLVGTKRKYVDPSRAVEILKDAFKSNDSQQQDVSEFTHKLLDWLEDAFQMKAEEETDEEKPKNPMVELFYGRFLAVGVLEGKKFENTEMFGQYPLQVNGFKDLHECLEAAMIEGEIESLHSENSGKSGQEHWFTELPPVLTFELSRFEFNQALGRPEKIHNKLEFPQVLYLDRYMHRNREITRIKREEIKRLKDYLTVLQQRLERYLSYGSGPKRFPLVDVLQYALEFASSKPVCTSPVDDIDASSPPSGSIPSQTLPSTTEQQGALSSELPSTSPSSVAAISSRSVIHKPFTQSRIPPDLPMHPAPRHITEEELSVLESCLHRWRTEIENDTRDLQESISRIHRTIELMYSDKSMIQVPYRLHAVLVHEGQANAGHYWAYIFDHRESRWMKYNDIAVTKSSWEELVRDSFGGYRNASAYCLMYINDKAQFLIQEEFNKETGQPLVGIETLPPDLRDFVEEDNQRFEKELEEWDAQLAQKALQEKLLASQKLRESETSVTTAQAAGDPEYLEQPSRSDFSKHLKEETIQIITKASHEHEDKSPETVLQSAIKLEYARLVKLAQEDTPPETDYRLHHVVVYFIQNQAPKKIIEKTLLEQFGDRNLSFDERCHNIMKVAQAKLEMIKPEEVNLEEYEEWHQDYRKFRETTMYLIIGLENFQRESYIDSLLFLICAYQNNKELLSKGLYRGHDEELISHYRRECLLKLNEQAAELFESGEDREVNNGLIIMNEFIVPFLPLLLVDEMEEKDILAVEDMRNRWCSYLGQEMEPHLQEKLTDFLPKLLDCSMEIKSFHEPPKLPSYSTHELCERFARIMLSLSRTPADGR
The gist of the method:
as §1

For the next experiment, the target named is T4, USP28 (UniProt Q96RU2).
T4 sequence (whole entry): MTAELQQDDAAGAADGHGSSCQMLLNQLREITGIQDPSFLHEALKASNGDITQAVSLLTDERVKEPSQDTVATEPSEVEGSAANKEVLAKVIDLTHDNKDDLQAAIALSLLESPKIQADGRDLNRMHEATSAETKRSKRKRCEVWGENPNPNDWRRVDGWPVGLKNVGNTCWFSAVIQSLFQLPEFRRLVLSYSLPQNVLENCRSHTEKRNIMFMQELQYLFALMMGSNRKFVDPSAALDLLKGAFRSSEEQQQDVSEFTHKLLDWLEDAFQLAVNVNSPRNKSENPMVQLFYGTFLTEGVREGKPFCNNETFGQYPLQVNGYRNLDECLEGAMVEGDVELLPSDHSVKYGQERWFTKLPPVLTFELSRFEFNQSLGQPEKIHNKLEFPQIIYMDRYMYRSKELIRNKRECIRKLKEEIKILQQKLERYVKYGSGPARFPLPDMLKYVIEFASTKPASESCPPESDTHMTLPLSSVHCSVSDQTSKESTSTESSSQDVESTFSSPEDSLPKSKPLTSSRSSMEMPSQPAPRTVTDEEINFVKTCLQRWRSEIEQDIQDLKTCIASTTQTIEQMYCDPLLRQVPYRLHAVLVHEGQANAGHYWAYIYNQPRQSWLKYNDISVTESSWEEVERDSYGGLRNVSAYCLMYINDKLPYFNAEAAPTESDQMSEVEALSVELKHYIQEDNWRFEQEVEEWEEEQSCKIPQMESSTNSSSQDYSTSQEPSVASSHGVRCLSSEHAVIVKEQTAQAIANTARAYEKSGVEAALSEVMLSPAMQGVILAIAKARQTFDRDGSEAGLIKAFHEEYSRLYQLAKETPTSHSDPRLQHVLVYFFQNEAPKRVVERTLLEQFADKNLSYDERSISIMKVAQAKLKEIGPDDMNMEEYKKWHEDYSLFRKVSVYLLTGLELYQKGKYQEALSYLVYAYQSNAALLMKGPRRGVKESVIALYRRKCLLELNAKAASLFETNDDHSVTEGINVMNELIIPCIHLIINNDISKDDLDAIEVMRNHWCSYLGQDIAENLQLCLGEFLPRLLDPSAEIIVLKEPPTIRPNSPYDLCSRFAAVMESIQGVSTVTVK
The gist of the method:
as §1

Values without a mark were called inactive.

`Cn1cc(CN(Cc2ccc(Cl)cc2)C(=O)CCl)cn1`: the “log2 ratio of Biotin-Ahx-Ub-VS probe labelling” value with USP19 was -0.653; with USP22, 0.0724; with USP24, -1.49 (active); with USP25, -0.161; with USP28, -0.648.

The values above are taken from the supplement of paper PMC11732987, “Enantioselective OTUD7B fragment discovery through chemoproteomics screening and high-throughput optimisation” (Communications Chemistry, 2025).
